FadD28 binding: blocks FadD28 binding to the bisubstrate probe | actives 0.22% (n = 360,000) | fluorescence polarization | inhibition, % at 12.5 µM; in the data active = inhibition above about 8.5%, passing the limit was not always enough
TcdB inh: TcdB glycohydrolase inhibition | AID 652162 | P18177 | TcdB glycohydrolase enzymatic assay, plate reader | inhibition, % at 9.99 µM | actives 0.24% (n = 350,000); in the data active = inhibition above about 10%
Rv3671c protease: Rv3671c (M. tuberculosis) protease inhibition; inhibition, % at 5.96 µM; actives 0.048% (n = 320,000); AID 2606; in the data active = inhibition above about 38%;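 note: extracellular domain of Rv3671c used as enzyme; 0% = enzyme with DMSO and 100% = no enzyme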
BioA inh: blocks M. tuberculosis BioA enzyme activity; purified M. tuberculosis BioA enzyme, plate reader; inhibition, % at 9.99 µM; actives 0.096% (n = 360,000); in the data active = inhibition above about 40%
RecA splice inh: Mtb RecA intein splicing inhibition; cell-free RecA intein splicing, fluorescence; P9WHJ3; AID 2221; inhibition, % (concentration not given with the values); actives 0.75% (n = 290,000); in the data active = inhibition above about 30%;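 note: 0% = vehicle wells and 100% = reference inhibitor control wells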
Target sequence (P9WHJ3 whole entry, looked up, canonical isoform): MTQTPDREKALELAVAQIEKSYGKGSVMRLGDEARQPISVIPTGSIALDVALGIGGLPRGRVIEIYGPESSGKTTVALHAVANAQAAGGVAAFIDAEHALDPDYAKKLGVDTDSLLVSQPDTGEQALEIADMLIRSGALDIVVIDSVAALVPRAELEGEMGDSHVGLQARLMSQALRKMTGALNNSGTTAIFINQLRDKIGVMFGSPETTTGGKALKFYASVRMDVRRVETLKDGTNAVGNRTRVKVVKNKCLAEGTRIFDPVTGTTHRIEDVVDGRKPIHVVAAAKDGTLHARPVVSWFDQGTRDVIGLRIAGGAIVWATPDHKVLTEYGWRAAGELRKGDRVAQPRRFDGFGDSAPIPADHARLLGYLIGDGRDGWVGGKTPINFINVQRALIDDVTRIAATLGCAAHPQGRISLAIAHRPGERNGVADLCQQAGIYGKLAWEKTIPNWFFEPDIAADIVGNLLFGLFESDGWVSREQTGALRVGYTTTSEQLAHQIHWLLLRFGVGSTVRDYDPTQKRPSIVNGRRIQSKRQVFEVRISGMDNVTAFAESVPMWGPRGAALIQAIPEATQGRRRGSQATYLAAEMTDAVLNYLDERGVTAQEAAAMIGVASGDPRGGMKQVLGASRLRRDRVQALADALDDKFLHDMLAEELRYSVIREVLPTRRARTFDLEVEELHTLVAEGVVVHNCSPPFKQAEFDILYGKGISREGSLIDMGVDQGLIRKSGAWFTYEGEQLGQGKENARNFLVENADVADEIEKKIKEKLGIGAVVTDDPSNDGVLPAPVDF
UGM FP inh: Mtb UDP-galactopyranose mutase inhibition | P9WIQ1 | purified UGM, fluorescence polarization probe displacement | inhibition, % at 10 µM | actives 0.06% (n = 320,000); in the data active = inhibition above about 10%, passing the limit was not always enough
Active calls of the source: *; nt = not tested or not shown; ! = repeats disagree. Shown are actives, neighbours in structure and some others; about 0.97% of the full set was active somewhere.

SMILES	FadD28 binding	TcdB inh	Rv3671c protease	BioA inh	RecA splice inh	UGM FP inh
N#CC1=C(N)C(C#N)(C#N)[C@H](c2c(F)cccc2F)[C@H]2CC3(CC=C12)OCCO3	0.3	1.7	3.3	-5.9	34.9*	0.4
COCc1[nH]nc2c1C(c1sccc1C)C(C#N)=C(N)O2 (stereo unspecified)	-3.4	0.1	2.0	1.4	-1.1	-1.0
COc1ccc(-c2cnc3c(c2)C(=O)N([C@@H](C)CO)C[C@H](C)[C@H](CN(C)C(=O)C2CCCCC2)O3)cc1	nt	12.2*	nt	-1.3	nt	nt
Cc1nn(C)c(C(=O)N/N=C/c2cccnc2)c1Cl	2.3	0.4	7.6	43.9*	nt	-2.3
C[C@H]1CN([C@@H](C)CO)S(=O)(=O)c2ccc(-c3ccncc3)cc2O[C@@H]1CN(C)Cc1ccc(Oc2ccccc2)cc1	nt	20.1*	nt	0.4	nt	nt
Cc1ccc(NC(=S)NNC(=O)c2ccc(N3CCOCC3)c([N+](=O)[O-])c2)cc1Cl	10.8*	nt	-0.6	nt	5.8	-1.2
CC(C)NC(=O)Nc1ccc2c(c1)CC(=O)N([C@@H](C)CO)C[C@@H](C)[C@H](CN(C)C(=O)Nc1ccccc1)O2	nt	-0.7	nt	-1.2	nt	nt
CCCN1C[C@@H](C)[C@@H](OC)CN(C)C(=O)c2ccc(NC(=O)C3CC3)cc2OC[C@H]1C	nt	0.4	nt	0.3	nt	nt
CCOc1cccc(C2C(C(=O)c3ccc(C)o3)=C(O)C(=O)N2c2nccs2)c1 (stereo unspecified)	-3.3	nt	6.3	-3.9	-9.7	16.0*
CCC1CCC(C(=O)NNC(=O)c2cc(-c3ccco3)[nH]n2)CC1 (stereo unspecified)	11.4*	0.2	0.3	nt	4.9	3.8
CC(C)CC#Cc1cnc2c(c1)C(=O)N([C@H](C)CO)C[C@@H](C)[C@@H](CN(C)Cc1ccccc1C(=O)O)O2	nt	1.8	nt	4.9	nt	nt
COc1cc2c(cc1OC)C1(NCC2)C(=O)Nc2ccccc21 (stereo unspecified)	-2.8	nt	3.5	-2.2	-0.2	4.0
Cc1cccc(-c2ccc3c(c2)C2CC3CCN2C)c1 (stereo unspecified)	0.1	2.0	nt	2.9	nt	nt
COc1ccc(NC(=O)CSc2nccn2C)cc1S(N)(=O)=O	-2.1	11.3*	6.0	nt	-2.2	-1.0
O=C1N/C(=N\S(=O)(=O)c2ccccc2)S/C1=C\c1cc([N+](=O)[O-])ccc1O	19.5*	-0.7	5.7	-1.5	1.6	-8.2
Cc1ccc(C(=O)NC(=O)OCCn2c(C)cnc2[N+](=O)[O-])cc1	-1.2	14.5*	-0.3	nt	0.2	1.4
CCOC(=O)Cc1[nH]nc2c1C(c1ccsc1)C(C#N)=C(N)O2 (stereo unspecified)	0.8	-0.6	3.7	nt	57.3*	0.3
O=C(c1ccc(Br)o1)N1CCN(Cc2ccc3c(c2)OCO3)CC1	-2.4	nt	-4.0	13.8	0.2	-0.7
C[C@@H]1CCCCO[C@H](CN(C)Cc2ccncc2)[C@@H](C)CN([C@@H](C)CO)C(=O)c2cc(NC(=O)Nc3ccccc3)ccc2O1	nt	-3.1	nt	-0.5	nt	nt
Oc1[nH]c2ccc(Br)cc2c1N=NC(=S)Nc1ccc(F)cc1	-1.4	0.6	9.4	-1.4	19.7	-1.7
CC(=O)NC1C(=O)N(CCN2CCOCC2)c2ccc(Cl)cc21 (stereo unspecified)	-1.1	-6.7	nt	2.2	46.2*	-1.3
C[C@H](CO)N1C[C@H](C)[C@H](CN(C)S(=O)(=O)c2ccc(Cl)cc2)OCCCC[C@H](C)Oc2ccc(NS(=O)(=O)c3ccccc3)cc2C1=O	nt	-0.7	nt	-4.9	nt	nt
CC1CN=C(Nc2cccc(S(=O)(=O)N(C)C)c2)S1 (stereo unspecified)	-1.7	13.5*	-8.2	nt	-2.9	1.8
Cc1ccc(C(=O)OCC(=O)Nc2ccccc2Cl)c(O)c1	-1.4	1.2	5.6	nt	-3.1	-3.9
Nc1ccc(C(=O)O)c(O)c1	15.6*!	-0.7	5.9	-0.6	0.6	-2.6
SMILES	FadD28 binding	TcdB inh	Rv3671c protease	BioA inh	RecA splice inh	UGM FP inh
Nc1cc(=O)[nH]c(SCC(=O)Nc2ccccc2Sc2ccc(Cl)cc2)n1	-2.5	10.2*	-10.9	nt	5.2	-1.6
O=C(C[C@@H]1CC[C@@H](NC(=O)Cc2cccnc2)[C@@H](CO)O1)Nc1ccc(-c2ccccc2)cc1	nt	1.0	nt	0.6	nt	nt
COc1ccc(/C=C2/C(=O)N(Cc3ccco3)C(=O)N(C(C)C)C2=O)cc1	9.5*	-1.6	-21.7	nt	7.7	-2.3
C[C@@H]1CN([C@@H](C)CO)C(=O)c2cc(NC(=O)Nc3ccccc3)ccc2O[C@@H](C)CCCCO[C@@H]1CN(C)C(=O)Cc1ccccc1	nt	-1.8	nt	-1.4	nt	nt
CC1CCCC(C)N1C(=C(Cl)Cl)C(=C1SCCS1)[N+](=O)[O-] (stereo unspecified)	16.3*	-0.2	8.9	nt	nt	1.4
C/C(CC(=O)Nc1cccc(Cl)c1Cl)=N\NC(=O)C(=O)N1CCCC1	0.6	1.0	-0.4	0.2	0.0	1.6
CCOc1ccc(C2C(C#N)=C(N)Oc3nc[nH]c(=O)c32)cc1 (stereo unspecified)	-1.7	-0.2	1.4	nt	-11.9	-2.6
COc1ccc(-c2noc(-c3ccccc3C(=O)N3CCOCC3)n2)cc1	1.4	nt	5.3	-1.5	0.9	-0.3
C[C@H](O)C#Cc1ccc2c(c1)O[C@H](CN(C)Cc1ccc(-c3ccccc3)cc1)[C@H](C)CN([C@@H](C)CO)S2(=O)=O	nt	0.6	nt	-0.7	nt	nt
Cc1ccc(CNCCCn2cnc(C(=O)Nc3ccc(C)c(C)c3)n2)o1	0.0	13.8*	nt	-1.4	nt	nt
Cn1ccnc1C(O)c1ccccc1 (stereo unspecified)	-2.3	1.7	0.8	0.3	-4.4	-1.2
Cn1c(=O)c2cc(NC(=S)NC3CCCCC3)ccc2n1Cc1ccc(Cl)cc1	17.3*	0.8	nt	0.7	nt	nt
O=C1N/C(=N\S(=O)(=O)Cc2ccccc2)S/C1=C/c1cc([N+](=O)[O-])ccc1O	15.4*	-2.0	8.0	nt	2.1	-4.6
CCCCCCCCCC(=O)OCC(O)CO (stereo unspecified)	-0.3	-0.8	-1.4	0.6	2.5	-2.5
N#CC1=C(N)C2=C(N3CCCCC3)CCCC2C1(C#N)C#N (stereo unspecified)	45.5*	nt	8.2	1.6	-11.9	1.2
O=C(NCCCN1CCCC1=O)c1cc(S(=O)(=O)N2CCN(c3ccccc3)CC2)ccc1Cl	-1.5	-0.7	nt	3.7	nt	nt
CC(C)(C)N1[C@@H](CC(=O)O)c2cc(C(F)(F)F)ccc2S1(=O)=O	1.4	11.9*	9.3	-2.7	-1.0	-1.2
CC1(C)CC(=O)C=C(Nc2ccc(O)cc2)C1	-2.2	25.5*	nt	0.6	nt	nt
COCC(=O)N1[C@@H]2CN(C(=O)c3ccncc3)c3ccccc3[C@@H]2[C@@H]1CO	nt	nt	nt	-2.7	nt	nt
CC(=O)c1cccc(NC2=NCC(C)S2)c1 (stereo unspecified)	-1.2	0.8	4.7	-1.3	0.8	-0.3
COc1cc(C2C(C#N)=C(N)Oc3c2c(-c2ccccc2)nn3-c2ccccc2)cc(OC)c1OC (stereo unspecified)	-0.6	nt	6.8	nt	69.6*	-2.4
Fc1cccc(NC(=S)NNc2c3ccccc3nc3ccccc23)c1	-3.5	19.5*	nt	nt	-7.8	nt
Cc1ccc(S(=O)(=O)Nc2ccc3c(c2)C(=O)N([C@H](C)CO)C[C@@H](C)[C@@H](CN(C)C(=O)C2CCCCC2)OCCCC[C@H](C)O3)cc1	nt	-0.9	nt	0.2	nt	nt
CCCCN1C(=O)C(NC(C)=O)c2cc(Br)ccc21 (stereo unspecified)	-1.8	nt	-0.7	1.7	-3.7	-2.6
